# Several values for one entry are separate records, joined by “and”; a condition that tells them apart may be missing. Equal entries are not always repeated. Inconclusive results are not listed. Activity calls are given as the source filed them. Unless noted, calls come from the whole dose curve; as a rule, active = well fitted curve in the direction sought with a large enough effect; inconclusive = small, poorly fitted or top-dose-only effect, or another doubt; inactive = no such curve, though single readings can be large; an effect the other way counts as inactive or inconclusive.
# Columns and labels:
# [1] = Primary qHTS for inhibitors of nuclear receptor binding SET domain protein 2 (NSD2) in an isogenic RCH-ACV NSD2 p.E1099K mutant (9B) (AID 1645876); note: nearly all actives have a fitted effect of over 70% in size
# [2] = Primary qHTS for inhibitors of nuclear receptor binding SET domain protein 2 (NSD2) in an RCH-ACV wild type WT cells (2C) (AID 1645877); note: nearly all actives have a fitted effect of over 70% in size
# [3] = molecular target: Catechol O-methyltransferase (Homo sapiens) (UniProt P21964); experiment: Confirmatory Screen for Target Class Profiling of Small Molecule Inhibitors of Methyltransferases (AID 1745852; calls by dose curve; for activity change, negative = inhibition: % is set by controls: 0 for no effect and ±100 for the full control effect); conditions: MTase-Glo luminescence, SAH detection, recombinant enzyme; measured here: COMT max response; stronger effect = lower value
# Sequence of Catechol O-methyltransferase (Homo sapiens) (P21964 whole entry, looked up): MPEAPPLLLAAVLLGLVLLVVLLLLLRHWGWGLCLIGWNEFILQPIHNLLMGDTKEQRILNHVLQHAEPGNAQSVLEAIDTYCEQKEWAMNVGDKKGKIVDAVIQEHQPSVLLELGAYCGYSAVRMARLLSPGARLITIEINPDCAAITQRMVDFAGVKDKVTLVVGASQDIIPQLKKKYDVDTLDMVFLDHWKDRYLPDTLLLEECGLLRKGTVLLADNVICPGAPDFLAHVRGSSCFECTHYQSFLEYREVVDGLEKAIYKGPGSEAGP
# [4] = molecular target: Guanidinoacetate N-methyltransferase (Homo sapiens) (UniProt Q14353); experiment: as above; conditions: activity change, negative = inhibition: at 57.3 µM (top of the series) unless noted
# [5] = molecular target: Nicotinamide N-methyltransferase (Homo sapiens) (UniProt P40261); experiment: as above; conditions: MTase-Glo luminescence, SAH detection, recombinant enzyme; measured here: NNMT max response; stronger effect = lower value
# Sequence of Nicotinamide N-methyltransferase (Homo sapiens) (P40261 whole entry, looked up): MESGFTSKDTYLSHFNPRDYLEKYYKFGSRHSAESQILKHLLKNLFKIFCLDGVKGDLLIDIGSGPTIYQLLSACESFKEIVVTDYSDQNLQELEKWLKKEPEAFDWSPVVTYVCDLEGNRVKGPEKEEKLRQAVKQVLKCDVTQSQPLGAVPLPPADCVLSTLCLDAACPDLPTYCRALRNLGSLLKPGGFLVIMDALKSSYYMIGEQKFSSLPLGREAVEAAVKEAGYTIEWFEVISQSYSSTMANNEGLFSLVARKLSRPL
# [6] = molecular target: Phenylethanolamine N-methyltransferase (Homo sapiens) (UniProt P11086); experiment: as above; conditions: MTase-Glo luminescence, SAH detection, recombinant enzyme; measured here: PNMT max response; stronger effect = lower value
# Sequence of Phenylethanolamine N-methyltransferase (Homo sapiens) (P11086 whole entry, looked up): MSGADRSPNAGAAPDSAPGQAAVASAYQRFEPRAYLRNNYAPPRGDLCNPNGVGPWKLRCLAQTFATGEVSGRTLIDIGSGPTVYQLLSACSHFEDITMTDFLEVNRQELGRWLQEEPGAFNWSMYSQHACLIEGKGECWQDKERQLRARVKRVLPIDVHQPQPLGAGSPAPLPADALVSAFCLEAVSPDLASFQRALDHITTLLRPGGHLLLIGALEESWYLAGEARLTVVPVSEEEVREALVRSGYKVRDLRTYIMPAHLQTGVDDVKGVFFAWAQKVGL
# Potency is the fitted concentration of half-maximal effect.
compound,measurement,setting,value
CCc1c[nH]c2ncnc(N3CC[C@](N)(CNC(=O)c4ccc(F)cc4F)C3)c12,Potency,[1],1.63 µM (active)
same,Potency,[2],3.65 µM (active)
O=C(Nc1cnc(Cl)nc1)c1ccc(F)c(F)c1,Potency,[1],inactive
same,Potency,[2],inactive
Cc1ccc(N2CCN(CCC3NC(=O)c4ccccc43)CC2)cc1C (centres undefined),Potency,[1],inactive
same,Potency,[2],inactive
CC(=O)O[C@@H]1CC[C@@]2(C)C(CC[C@]3(C)C2[C@H](O)C=C2[C@H]4[C@@H](C)[C@H](C)CC[C@]4(C)CC[C@]23C)[C@@]1(C)C(=O)O (some centres undefined),Potency,[1],inactive
same,Potency,[2],inactive
O=C(Nc1cccnn1)N1CCN(c2nccc(-c3ccc(F)c(F)c3)n2)CC1,Potency,[1],inactive
same,Potency,[2],inactive
C=C[C@@]12COC(=O)C(=C)[C@@H]1[C@@H](O)[C@H](C(=C)C(=O)OC)[C@@H](O)C2,Potency,[1],inactive
same,Potency,[2],inactive
CC(C)C[C@@H](C(=O)N[C@@H](Cc1ccc(OCc2ccccc2)cc1)C(=O)NC(C)(C)C)N(C)Cc1ccc(C(C)(C)C)cc1,Potency,[1],inactive
same,Potency,[2],inactive
CCS(=O)c1nc(-c2cccc(OCc3ccccc3)c2)cc(C(F)(F)F)n1 (centres undefined),Potency,[1],5.15 µM (active)
same,Potency,[2],3.25 µM (active)
Cc1cc2c(F)c(Oc3ncnn4cc(OCC(C)OC(=O)C(C)N)c(C)c34)ccc2[nH]1 (centres undefined),Potency,[1],9.34 µM (active)
same,Potency,[2],8.33 µM (active)
COc1cc(O)c2c(c1)/C=C/C[C@H](O)[C@H](O)C(=O)/C=C\C[C@H](C)OC2=O,Potency,[1],2.06 µM (active) and 2.58 µM (active)
same,Potency,[2],1.46 µM (active) and 1.83 µM (active)
c1cc(-c2cnn3cc(-c4ccc(N5CCNCC5)cc4)cnc23)c2cccnc2c1,Potency,[1],5.25 µM (active)
same,Potency,[2],4.17 µM (active)
Cc1ccc(-c2c(C(=O)CCl)n(CCCO)c3ncnc(N)c23)cc1,Potency,[1],20.5 µM (active)
same,Potency,[2],23 µM (active)
Cc1[nH]c2ccccc2c1CCNC(=O)c1cccs1,Potency,[1],inactive
same,Potency,[2],inactive
CC(C)=CCC[C@](C)(O[C@@H]1O[C@H](CO[C@@H]2OC[C@@H](O)[C@H](O)[C@H]2O)[C@@H](O)[C@H](O)[C@H]1O)[C@H]1CC[C@]2(C)[C@@H]1[C@H](O)C[C@@H]1[C@@]3(C)CC[C@H](O[C@@H]4O[C@H](CO)[C@@H](O)[C@H](O)[C@H]4O)C(C)(C)[C@@H]3CC[C@]12C,Potency,[1],inactive
same,Potency,[2],inactive
c1ccc(-c2ccc(CNc3nc(-c4ccccn4)nnc3-c3ccccc3)cc2)cc1,Potency,[1],2.95 µM (active)
same,Potency,[2],2.95 µM (active)
CC[C@@H](C)Nc1cc(C(=O)NC2CC3CCC(C2)N3c2ccc(C(=O)C3CC3)cn2)c(C)cc1C(N)=O (some centres undefined),Potency,[1],0.118 µM (active)
same,Potency,[2],0.132 µM (active)
Cc1ccc(S(=O)(=O)NCc2ccc(C(=O)NCCN(Cc3ccccc3)C(C)C)cc2)cc1,Potency,[1],16.3 µM (active)
same,Potency,[2],23 µM (active)
CC(=O)NC[C@H]1CN(c2ccc(N3CCSCC3)c(F)c2)C(=O)O1,Potency,[1],inactive
same,Potency,[2],inactive
C[C@]12CC[C@@H]3c4ccc(O)c(O)c4CC[C@H]3[C@@H]1CCC2=O,Potency,[1],18.3 µM (active)
same,Potency,[2],11.5 µM (active)
same,activity,[3],-61.7%
same,"activity change, negative = inhibition",[4],-3.15%
same,activity,[5],-14.2%
same,activity,[6],-20.6%
COc1cc(/C=C2\CCCN([C@@H](C)c3ccc(F)cc3)C2=O)ccc1-n1cnc(C)c1,Potency,[1],11.5 µM (active)
same,Potency,[2],12.9 µM (active)
same,activity,[3],-8.51%
same,Potency,[4],2.41 µM (active)
same,activity,[5],-25.5%
same,activity,[6],-13%
Cc1c[nH]c2ncnc(N3CCC(CN)(C(=O)Nc4cccc(OC(=O)N(C)C)c4)CC3)c12,Potency,[1],9.34 µM (active) and 7.42 µM (active)
same,Potency,[2],10.5 µM (active) and 11.8 µM (active)
same,activity,[3],-12.7%
same,"activity change, negative = inhibition",[4],-4.87% [at 114 µM]
same,activity,[5],-59.8%
same,activity,[6],-19.2%
C/C(=C\CCC(C)C1=CCC2(C)OC3=C(CC12)C(=O)C(O)CC3)CO (centres undefined),Potency,[1],inactive
same,Potency,[2],inactive
Cc1nc2c(C(F)(F)F)cccc2nc1-c1ccc(-c2cccc(S(C)(=O)=O)c2)cc1,Potency,[1],inactive
same,Potency,[2],inactive
CN(C)CCOC(C)(c1ccccc1)c1ccc(Cl)cc1 (centres undefined),Potency,[1],11.5 µM (active)
same,Potency,[2],10.3 µM (active)
same,activity,[3],-7.63%
same,"activity change, negative = inhibition",[4],-4.69%
same,activity,[5],-25.2%
same,activity,[6],-3.91%
CCNC(=O)C#Cc1ccc2c(C(=Nc3ccc(CN(C)C)cc3)c3ccccc3)c(O)[nH]c2c1,Potency,[1],0.512 µM (active)
same,Potency,[2],0.0102 µM (active)
same,activity,[3],-20.9%
same,"activity change, negative = inhibition",[4],-11.9% [at 29.8 µM]
same,activity,[5],-31%
same,activity,[6],-19.5%
C=C1C(=O)O[C@@H]2C(OC(=O)/C(C)=C\C)/C(C)=C\C(=O)/C=C(\C)C[C@H](O)[C@@H]12 (some centres undefined),Potency,[1],2.26 µM (active)
same,Potency,[2],1.6 µM (active)
CC(C)C[C@H](C(=O)O)c1cc(-c2ccc(C(F)(F)F)cc2)cc(-c2ccc(C(F)(F)F)cc2)c1,Potency,[1],9.16 µM (active)
same,Potency,[2],11.5 µM (active)
same,activity,[3],-6.76%
same,Potency,[4],48.2 µM (active)
same,activity,[5],-40.6%
same,activity,[6],-16.1%
COC(=O)CC1OC(C)C2=C(O)c3c(O)cccc3C(=O)C23OC13 (centres undefined),Potency,[1],2.84 µM (active)
same,Potency,[2],2.01 µM (active)
same,activity,[3],-4.94%
same,"activity change, negative = inhibition",[4],-3.96%
same,activity,[5],-0.835%
same,activity,[6],-0.505%
OC1C=C2C3CN(Cc4cc5c(cc43)OCO5)C2CC1O (centres undefined),Potency,[1],6.49 µM (active)
same,Potency,[2],7.28 µM (active)
Cc1sc2c(c1C)C(c1ccc(Cl)cc1)=N[C@H](CC(=O)NCCCCNC(=O)COc1cccc3c1C(=O)N([C@H]1CCC(=O)NC1=O)C3=O)c1nnc(C)n1-2,Potency,[1],0.23 µM (active)
same,Potency,[2],0.129 µM (active)
same,activity,[3],-0.126%
same,"activity change, negative = inhibition",[4],0%
same,activity,[5],-57.3%
same,activity,[6],3.3%
CNc1nc(Nc2ccc(C(=O)N3CCOCC3)cc2OC)nc2[nH]cc(Cl)c12,Potency,[1],4.09 µM (active)
same,Potency,[2],2.9 µM (active)

# From PubChem BioAssay (NCATS)
